Measurements published in PubChem BioAssay (EPA / NIEHS).
Calls of active or inactive are those of the source. How the source made its calls: active means hit-call score of the fitted dose curve at least 0.9, where 1 is the maximum; inactive means score below 0.9.

What was measured:
Conditions in all cases: mRNA level, 48 h; actives raise or lower the signal
[1] = read-out: Bcl-2 (BAX) gene, BAX (gene 581); assay: LTEA_HepaRG_BAX: Life Technologies and Expression Analysis (LTEA) Assay for Bcl-2 (BAX) gene using HepaRG (AID 2283470)
How it was run: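 HepaRG (human liver), 48 h exposure, duplicate wells. 8-pt curve, half-log from 100 uM, 0.5% DMSO. BAX transcript by TaqMan qRT-PCR; ACTB/GAPDH/POLR2A normalization; gain or loss vs DMSO baseline.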

[2] = read-out: adenosine kinase (ADK) gene, ADK (gene 132); assay: LTEA_HepaRG_ADK: Life Technologies and Expression Analysis (LTEA) Assay for adenosine kinase (ADK) gene using HepaRG (AID 2283471)
How it was run: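 ADK expression quantified by qRT-PCR, normalised to three housekeeping genes, after 48 h exposure of HepaRG cells to eight concentrations (top 100 uM, half-log steps, duplicate, 0.5% DMSO). Up- or down-regulation fitted relative to vehicle.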

BCL2L11 (gene 10018) = assay: LTEA_HepaRG_BCL2L11: Life Technologies and Expression Analysis (LTEA) Assay for Bcl-2 (BCL2L11) gene using HepaRG (AID 2283473)
How it was run: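 Read-out is BCL2L11 transcript level by qRT-PCR, normalized to three housekeeping genes and fitted bidirectionally against 0.5% DMSO vehicle. HepaRG cells received chemicals for 48 h in serum-free induction medium, 100 uM down in half-log dilutions.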

[3] = read-out: Apolipoprotein A-V (APOA5) gene, APOA5 (gene 116519); assay: LTEA_HepaRG_APOA5: Life Technologies and Expression Analysis (LTEA) Assay for Apolipoprotein A-V (APOA5) gene using HepaRG (AID 2283474)
How it was run: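 Readout is APOA5 transcript level by qRT-PCR on Fluidigm dynamic arrays, normalized to three housekeeping genes. HepaRG cultures received chemicals for 48 h at up to 100 uM (half-log steps, 0.5% DMSO), with gain or loss scored relative to DMSO.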

[4] = read-out: Apoptosis regulator Bcl-2 (Homo sapiens) (UniProt P10415); assay: LTEA_HepaRG_BCL2: Life Technologies and Expression Analysis (LTEA) Assay for Bcl-2 gene using HepaRG (AID 2283475)
How it was run: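 HepaRG, plated 48 h then switched to serum-free induction medium; dosed 48 h, 8 conc. (max 100 uM, half-log steps), duplicate, 0.5% DMSO. Lysis in RLT, RNA isolated, TaqMan qRT-PCR for BCL2; ACTB/GAPDH/POLR2A normalisation; bidirectional fit vs DMSO.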

[5] = read-out: Bcl-2 (BID) gene, BID (gene 637); assay: LTEA_HepaRG_BID: Life Technologies and Expression Analysis (LTEA) Assay for Bcl-2 (BID) gene using HepaRG (AID 2283476)
How it was run: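 Transcript levels of BID, measured by qRT-PCR and normalized to three housekeeping genes, were fitted bidirectionally against DMSO controls. Cells were HepaRG, dosed 48 h at up to 100 uM.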

[6] = read-out: Cytochrome P450 (CYP24A1), CYP24A1 (gene 1591); assay: LTEA_HepaRG_CYP24A1: Life Technologies and Expression Analysis (LTEA) Assay for Cytochrome P450 (CYP24A1) using HepaRG (AID 2283478)
How it was run: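 HepaRG, 48 h chemical exposure, 8-pt half-log CRC from 100 uM, 0.5% DMSO vehicle, duplicates. Endpoint: CYP24A1 mRNA by Fluidigm TaqMan qRT-PCR, normalized ACTB/GAPDH/POLR2A; gain/loss fit vs DMSO.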

[7] = read-out: Cytochrome P450 (CYP1A2), CYP1A2 (gene 1544); assay: LTEA_HepaRG_CYP1A2: Life Technologies and Expression Analysis (LTEA) Assay for Cytochrome P450 (CYP1A2) using HepaRG (AID 2283479)
How it was run: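 CYP1A2 transcript induction or loss, quantified by Fluidigm qRT-PCR against three housekeeping genes, was fitted bidirectionally against 0.5% DMSO controls. Human HepaRG cells received eight half-log concentrations from 100 uM over 48 h.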

[8] = read-out: Cytochrome P450 (CYP2B6), CYP2B6 (gene 1555); assay: LTEA_HepaRG_CYP2B6: Life Technologies and Expression Analysis (LTEA) Assay for Cytochrome P450 (CYP2B6) using HepaRG (AID 2283481)
How it was run: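 HepaRG cells plated 48 h, switched to serum-free induction medium, then dosed 48 h (8 points, half-log from 100 uM, 0.5% DMSO). RNA isolated; CYP2B6 expression measured by qRT-PCR; gain or loss fitted relative to DMSO.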

[9] = read-out: Cytochrome P450 2C19 (Homo sapiens) (UniProt P33261); assay: LTEA_HepaRG_CYP2C19: Life Technologies and Expression Analysis (LTEA) Assay for CYP2C19 using HepaRG (AID 2283482)
How it was run: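 Transcript levels of CYP2C19 were quantified by qRT-PCR after HepaRG cells were treated for 48 hours with test chemicals up to 100 uM (eight half-log concentrations, 0.5% DMSO vehicle). Gain or loss of signal was fitted relative to DMSO.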

Measured: AC50

Cytochrome P450 2C19 (Homo sapiens), sequence (P33261 whole entry, looked up): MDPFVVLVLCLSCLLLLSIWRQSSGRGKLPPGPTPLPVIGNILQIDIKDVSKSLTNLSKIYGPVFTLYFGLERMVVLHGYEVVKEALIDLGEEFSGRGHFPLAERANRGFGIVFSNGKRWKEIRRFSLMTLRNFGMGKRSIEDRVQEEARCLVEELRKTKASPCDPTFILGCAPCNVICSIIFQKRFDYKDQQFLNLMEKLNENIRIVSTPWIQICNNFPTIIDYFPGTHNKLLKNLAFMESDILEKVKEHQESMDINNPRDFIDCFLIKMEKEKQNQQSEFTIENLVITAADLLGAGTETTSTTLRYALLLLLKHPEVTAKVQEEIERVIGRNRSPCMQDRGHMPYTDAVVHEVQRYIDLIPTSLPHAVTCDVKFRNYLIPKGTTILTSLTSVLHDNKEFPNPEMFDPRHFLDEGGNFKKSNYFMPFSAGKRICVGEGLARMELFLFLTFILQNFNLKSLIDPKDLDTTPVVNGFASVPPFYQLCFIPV
Apoptosis regulator Bcl-2 (Homo sapiens), sequence (P10415 whole entry, looked up): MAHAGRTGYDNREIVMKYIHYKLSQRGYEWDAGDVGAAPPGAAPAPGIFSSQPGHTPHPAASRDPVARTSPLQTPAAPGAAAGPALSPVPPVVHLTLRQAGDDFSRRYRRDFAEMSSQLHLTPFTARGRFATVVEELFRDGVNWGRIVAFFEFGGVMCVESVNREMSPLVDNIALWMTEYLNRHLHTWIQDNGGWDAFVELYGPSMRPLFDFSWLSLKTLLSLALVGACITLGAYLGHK

CS(=O)(=O)c1ccc([C@@H](CC2CCCC2)C(=O)Nc2cnccn2)cc1Cl
inactive: [2] | BCL2L11 (gene 10018) | [5]
active: [1] 41.3 µM | [3] 71.2 µM | [4] 61.8 µM

CCCCc1oc2ccccc2c1C(=O)c1cc(I)c(OCCN(CC)CC)c(I)c1
inactive: [2] | BCL2L11 (gene 10018) | [5]
active: [1] 65.2 µM | [3] 61.6 µM | [4] 59.5 µM

O=C1NS(=O)(=O)c2ccccc21
inactive: all assays above

CCC(C)c1ccccc1O (stereo unspecified)
inactive: all assays above

CCCCCCCCCCCCCCC
active: [8] 5.89 µM | [9] 17.3 µM
inactive: all other assays above

O=C(CCCN1CCC(O)(c2ccc(Cl)cc2)CC1)c1ccc(F)cc1
active: [1] 81.1 µM | [4] 81.3 µM | [7] 82.6 µM | [8] 79.7 µM
not listed: [9]
inactive: all other assays above

CN(Cc1cnc2nc(N)nc(N)c2n1)c1ccc(C(=O)N[C@@H](CCC(=O)O)C(=O)O)cc1
active: [7] 0.0974 µM | [8] 0.16 µM
inactive: all other assays above

N=C(N)c1ccc(OCCCCCOc2ccc(C(=N)N)cc2)cc1
inactive: [6]
active: [1] 6.28 µM | [2] 30.5 µM | BCL2L11 (gene 10018) 3.64 µM | [3] 11.4 µM | [4] 73.6 µM | [5] 68.3 µM | [7] 5.43 µM | [8] 3.74 µM | [9] 6.53 µM

CC(=O)Nc1ccc(O)cc1
inactive: all assays above

OCC(CO)(CBr)CBr
not listed: [4]
inactive: all other assays above

O=C(c1ccccc1)c1ccccc1
inactive: [1] | [2] | BCL2L11 (gene 10018) | [3] | [4] | [5]

CCCCCCCCCCCCOS(=O)(=O)O
active: [1] 50 µM | [4] 86.9 µM | [7] 71.2 µM | [8] 94.1 µM | [9] 82.1 µM
inactive: all other assays above

CN(C)CCOC(c1ccccc1)c1ccccc1
inactive: [1] | [2] | BCL2L11 (gene 10018) | [3] | [4] | [5]

Cc1[nH]nc2c1N=C(c1ccccc1Cl)c1cc([N+](=O)[O-])ccc1N2
active: [1] 3.85 µM | BCL2L11 (gene 10018) 2.82 µM | [3] 9.84 µM | [4] 8.98 µM | [6] 4.02 µM | [7] 11.5 µM | [8] 8.93 µM | [9] 4.24 µM
inactive: [2]

CCCCC=O
inactive: all assays above

CCCCC(CC)C(=O)O (stereo unspecified)
inactive: all assays above
